Assay [1] in a line: cAMP Responsive Elements (CRE) small molecule antagonists, cell-based qHTS assay: qHTS cell viability counter screen (AID 2060913). Further: nearly all actives have a fitted effect of over 40% in size. The procedure, abridged:
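Viability of NKH477-stimulated (0.25 uM final) CRE-bla HEK293T cells is measured by CellTiter-Glo luminescence following 3 hrs compound exposure at 37 C.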

A short description of assay [2]: cAMP Responsive Elements (CRE) small molecule agonists, cell-based qHTS assay: qHTS cell viability counter screen (AID 2060914).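 Further: viability read after 3 h of compound exposure; nearly all actives have a fitted effect of over 50% in size.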 The procedure, abridged: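 CRE-bla HEK 293T cells, plated 18 h at 37 °C, were exposed to compounds for 3 h at 37 °C/5% CO2. Viability was then measured in the same wells by CellTiter-Glo luminescence after 30 min at room temperature.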

Records with an inconclusive call do not appear. Unmarked numbers belong to inactive results. The source made the active and inactive calls. The call rests on the fitted dose curve; in most records, active means well fitted cell-killing curve with a large enough effect in the repeat runs; inconclusive means weak or mixed curves, or effect the other way; inactive means flat fitted curve, though single readings scatter.
On the % scale 0 is the no-effect control and ±100 the full control effect.

Take `O=C(O)c1ccccc1`: the Potency result in assay [1] and in assay [2] was “inactive” in each case.
With `CCSC(=O)N(CC)CC`, the Potency entry in assay [1] and in assay [2] was “inactive” each time.
`CC1(C)OC(=O)NC1=O`: the Potency result in assay [1] and in assay [2] was “inactive” each time.
For the molecule `CCCCOC(=O)CC(CC(=O)OCCCC)(OC(C)=O)C(=O)OCCCC`, the Potency result in assay [1] and in assay [2] was “inactive” each time.
For `CCc1ccccc1CC`, the Potency entry in assay [1] and in assay [2] was “inactive” throughout.
As to `CCCCCCCCCCCCCOP(=O)(O)O`, the Potency result in assay [1] and in assay [2] was “inactive” each time.
As for `CCOC(=O)C(C)O` (stereo not drawn), the Potency entry in assay [1] and in assay [2] was “inactive” each time.
Consider `CC(C)Oc1ccccc1O`, for which the Potency result in assay [1] and in assay [2] was “inactive” each time.
On to `CCCCCCCCO[C@@H]1O[C@H](CO)[C@@H](O)[C@H](O)[C@H]1O`, for which the Potency entry in assay [1] and in assay [2] was “inactive” each time.
Regarding `Cc1nc2c([nH]1)c(=O)n(C)c(=O)n2Cc1ccco1`, the Potency entry in assay [1] and in assay [2] was “inactive” throughout.
Consider `Cc1[nH]c(=O)c(C#N)cc1-c1ccc2nccn2c1`, for which the Potency entry in assay [1] and in assay [2] was “inactive” in each case.
As for `Nc1ccc(N=Nc2ccccc2)c(N)c1`, the Potency result in assay [1] and in assay [2] was “inactive” throughout.
For the molecule `CCCCN1C(=O)[C@@H]([C@H](O)C2CCCCC2)NC(=O)C12CCN(Cc1ccc(Oc3ccc(C(=O)O)cc3)cc1)CC2`, the Potency entry in assay [1] and in assay [2] was “inactive” in each case.
As for `CC(=O)OCC(=O)[C@@]12N=C(C)O[C@@H]1C[C@H]1[C@@H]3CCC4=CC(=O)C=C[C@]4(C)[C@H]3[C@@H](O)C[C@@]12C`, the Potency result in assay [1] and in assay [2] was “inactive” each time.
On to `CC(=O)O[Si](C)(OC(C)=O)OC(C)=O`, for which the Potency entry in assay [1] and in assay [2] was “inactive” throughout.
With `CC(C)(C)NCC(O)c1ccc(O)c(CO)c1` (stereo not drawn), the Potency entry in assay [1] and in assay [2] was “inactive” each time.
With `CNC[C@H](O)c1cccc(O)c1`, the Potency entry in assay [1] and in assay [2] was “inactive” each time.
With `CC(C)COC(=O)c1ccccc1`, the Potency result in assay [1] and in assay [2] was “inactive” each time.
Turning to `CCCCCCCCCCCCS(=O)(=O)Cl`, in assay [1], the viability change, negative = cytotoxic was 11.7% [at 18.9 µM]. Further, the activity change, negative = cytotoxicity in assay [2] was 8.81% [at 18.9 µM].
With `CCCc1ccc(O)cc1`, the Potency entry in assay [1] and in assay [2] was “inactive” each time.
On to `Fc1ccccc1`, for which the Potency entry in assay [1] and in assay [2] was “inactive” throughout.
`c1ccc2c(c1)Cc1ccccc1-2`: the Potency entry in assay [1] and in assay [2] was “inactive” each time.
Consider `Cc1ccc([N+](=O)[O-])cc1Cl`, for which the Potency result in assay [1] and in assay [2] was “inactive” in each case.
On to `CCC(C)(C)C1CCC(OC)CC1` (stereo not drawn), for which the Potency result in assay [1] and in assay [2] was “inactive” throughout.
In the case of `Cl/C(=C\n1cncn1)c1ccc(Cl)cc1Cl`, the Potency result in assay [1] and in assay [2] was “inactive” each time.
In the case of `CC(=O)Nc1cccc(O)c1`, the Potency result in assay [1] and in assay [2] was “inactive” throughout.
`CC(C)(C#N)c1cc(Cn2cncn2)cc(C(C)(C)C#N)c1`: the Potency result in assay [1] and in assay [2] was “inactive” in each case.
As to `COc1ccc(CN(CCN(C)C)c2ncccn2)cc1`, the Potency entry in assay [1] and in assay [2] was “inactive” each time.
As for `OCCC(F)(F)C(F)(F)C(F)(F)C(F)(F)C(F)(F)C(F)(F)C(F)(F)C(F)(F)F`, the Potency result in assay [1] and in assay [2] was “inactive” each time.
`CC(C)(C)C(=O)C1C(=O)c2ccccc2C1=O`: the Potency result in assay [1] and in assay [2] was “inactive” in each case.
In the case of `CCCCCCCCCCO[C@@H]1O[C@H](CO)[C@@H](O)[C@H](O)[C@H]1O`, the Potency entry in assay [1] and in assay [2] was “inactive” throughout.
Take `CCC(=O)O[C@]1(C(=O)COC)[C@@H](C)C[C@H]2[C@@H]3CCC4=CC(=O)C=C[C@]4(C)C3(F)[C@@H](O)C[C@@]21C` (stereo partly drawn): the Potency entry in assay [1] and in assay [2] was “inactive” each time.
For `Cc1cc(N)c(S(=O)(=O)O)cc1Cl`, the Potency entry in assay [1] and in assay [2] was “inactive” each time.
Take `[Na+]`: the Potency result in assay [1] and in assay [2] was “inactive” throughout.
On to `O=C(O)COc1nn(Cc2ccccc2)c2ccccc12`, for which the Potency entry in assay [1] and in assay [2] was “inactive” each time.
Take `Cc1ccc(C)c([N+](=O)[O-])c1`: the Potency entry in assay [1] and in assay [2] was “inactive” in each case.
Consider `O=C(O)c1cc(C(=O)O)c(C(=O)O)cc1C(=O)O`, for which the Potency entry in assay [1] and in assay [2] was “inactive” throughout.
As for `CCCCCC1C(=O)CCC1CC(=O)OC` (stereo not drawn), the Potency entry in assay [1] and in assay [2] was “inactive” throughout.
Consider `CC1(COc2ccc(CC3SC(=O)NC3=O)cc2)CCCCC1` (stereo not drawn), for which the Potency entry in assay [1] and in assay [2] was “inactive” in each case.
As for `Cc1ccc(C=O)cc1`, the Potency entry in assay [1] and in assay [2] was “inactive” each time.
Consider `C=C(C)C(=O)OCCOP(=O)(O)OCCOC(=O)C(=C)C`, for which the Potency result in assay [1] and in assay [2] was “inactive” each time.
For the molecule `CCN(CC)CC(=O)Nc1c(C)cccc1C`, the Potency result in assay [1] and in assay [2] was “inactive” throughout.
`NCCN`: the Potency entry in assay [1] and in assay [2] was “inactive” throughout.
On to `CC(CC(=O)O)CC(C)(C)C` (stereo not drawn), for which the Potency entry in assay [1] and in assay [2] was “inactive” each time.
As for `CCCCCCCCCCCCCCCC(=O)O`, the Potency result in assay [1] and in assay [2] was “inactive” each time.
Take `CC(=O)Nc1ccc(N=Nc2cc(C)ccc2O)cc1`: the Potency entry in assay [1] and in assay [2] was “inactive” in each case.
Turning to `Oc1ccc(Cl)c2cccnc12`, the Potency result in assay [1] and in assay [2] was “inactive” in each case.
On to `CCCCC(CC)CN1CN(CC(CC)CCCC)CC(C)(N)C1` (stereo not drawn), for which the Potency entry in assay [1] and in assay [2] was “inactive” each time.
In the case of `CC(C)(C)c1cc(CCC(=O)NCCCCCCNC(=O)CCc2cc(C(C)(C)C)c(O)c(C(C)(C)C)c2)cc(C(C)(C)C)c1O`, the Potency result in assay [1] and in assay [2] was “inactive” each time.
For the molecule `OCCN(CCO)CCN(CCO)CCO`, the Potency result in assay [1] and in assay [2] was “inactive” each time.
For `NCCNCCNCCNCCN`, the Potency entry in assay [1] and in assay [2] was “inactive” each time.
In the case of `O=C(Cl)c1ccccc1[N+](=O)[O-]`, the Potency entry in assay [1] and in assay [2] was “inactive” in each case.
As for `OC1CCCCC1c1ccccc1` (stereo not drawn), the Potency result in assay [1] and in assay [2] was “inactive” throughout.
As for `NS(=O)(=O)c1cc2c(cc1C(F)(F)F)NCNS2(=O)=O`, the Potency entry in assay [1] and in assay [2] was “inactive” throughout.
Take `COc1cc(C(=O)N2CCCCCCC2)cc(OC)c1OC`: the Potency entry in assay [1] and in assay [2] was “inactive” throughout.
Turning to `Clc1sc(Cl)c(Cl)c1Cl`, the Potency entry in assay [1] and in assay [2] was “inactive” each time.
In the case of `Nc1ccc2ccccc2c1S(=O)(=O)O`, the Potency result in assay [1] and in assay [2] was “inactive” throughout.
`O=S(O)O`: in assay [1], the viability change, negative = cytotoxic was 17.7% [at 18.9 µM]. The activity change, negative = cytotoxicity in assay [2] was 3.71% [at 18.9 µM].
In the case of `C#CC(C)(O)CC(C)C` (stereo not drawn), the Potency result in assay [1] and in assay [2] was “inactive” throughout.

The values above are taken from PubChem BioAssay (Tox21).
